Screening data: PubChem BioAssay, National Center for Advancing Translational Sciences (NCATS)
RORg inh = qHTS for inhibitors of ROR gamma transcriptional activity; Nuclear receptor ROR-gamma (Mus musculus), P51450; hit rate 5.4% among 310,000; Potency, µM (highest dose often 53.6 µM), without a hit: top-dose activity change, negative = inhibition, actives largely listed as inhibitors; Drosophila S2 Gal4-RORgamma UAS-luciferase reporter, 20 h; also: potency is read from the fitted curve at half-maximal effect; nearly all actives have a fitted effect of over 60% in size
Target sequence (P51450 whole entry, looked up, the tested form may be a part): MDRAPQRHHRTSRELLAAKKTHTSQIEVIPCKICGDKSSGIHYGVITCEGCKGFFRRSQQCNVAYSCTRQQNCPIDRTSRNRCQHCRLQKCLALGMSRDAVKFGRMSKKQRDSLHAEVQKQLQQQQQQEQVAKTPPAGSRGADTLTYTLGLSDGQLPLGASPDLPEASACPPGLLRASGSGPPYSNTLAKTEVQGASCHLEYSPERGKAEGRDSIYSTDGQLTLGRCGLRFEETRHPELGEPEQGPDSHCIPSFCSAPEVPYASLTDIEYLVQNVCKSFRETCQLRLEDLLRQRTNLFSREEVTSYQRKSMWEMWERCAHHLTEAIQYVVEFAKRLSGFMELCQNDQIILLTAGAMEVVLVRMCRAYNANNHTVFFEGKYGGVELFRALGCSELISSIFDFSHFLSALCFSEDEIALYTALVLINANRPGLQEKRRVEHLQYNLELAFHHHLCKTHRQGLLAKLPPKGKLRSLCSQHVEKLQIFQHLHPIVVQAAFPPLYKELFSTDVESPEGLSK
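Drosophila S2 cells stably expressing Gal4-DBD/mouse RORγ fusion under metallothionein promoter plus UAS-luciferase; compound 1 h, then 700 uM CuSO4 induction for 20 h at ambient temperature; inhibition read as reduced luminescence.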
LDHA inh = qHTS assay for inhibitors of human lactate dehydrogenase; L-lactate dehydrogenase A chain (Homo sapiens), P00338; hit rate 0.15% among 480,000; AID 1347041, 2019; activity change, % (values are at about 110 or 230 µM); purified LDHA, NADH/diaphorase-resazurin fluorescence; active compounds read low; in the data active = activity change below about -30%; inconclusive = mostly about -25% to -30%;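 also: plate controls were DMSO wells for no effect and wells without enzyme for full effect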
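Human LDH5 at 2 nM final in Tris HCl pH 7.4 with 0.06 mM NADH and 0.2 mM pyruvate, reacted 5 minutes at room temperature. Remaining NADH coupled via diaphorase/resazurin; resorufin fluorescence read at 0 and 20 minutes, normalized to enzyme-free and DMSO wells.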
IL1B secr inh = qHTS for Inhibitors of Inflammasome Signaling: IL-1-beta AlphaLISA Primary Screen; THP-1 LPS/ATP IL-1B secretion, AlphaLISA, 16 h; active compounds read low; activity change, % at 57.5 µM; hit rate 4.7% among 360,000; in the data active = activity change below about -50%; inconclusive = mostly about -30% to -49%
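Secreted IL-1B measured by AlphaLISA bead assay after 16 h compound exposure of THP-1 cells; compounds (final up to 57.5 uM) added 1 h before LPS (250 ng/mL) and ATP (1.25 mM) stimulation; lower signal means less secretion.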
Gal4-VP16 FLuc = VP16 counterscreen qHTS for inhibitors of ROR gamma transcriptional activity; Potency, µM (series often up to 53.6 µM), for the others: at the top dose activity, negative = inhibition, usual class: inhibitors; Drosophila S2 Gal4-VP16 UAS-luciferase, luminescence, 20 h; hit rate 3.5% among 310,000; AID 2546, 2010;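 also: Gal4-VP16 expression switched on by copper sulfate through the metallothionein promoter; potency is read from the fitted curve at half-maximal effect; nearly all actives have a fitted effect of over 50% in size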
TDP1 cell noCPT = qHTS for Inhibitors of human tyrosyl-DNA phosphodiesterase 1 (TDP1): qHTS in cells in absence of CPT. DT40 Tdp1-/- hTDP1 cells, no CPT, ATP luminescence, 48 h. Potency, µM (series often up to 46.2 µM), inactives show top-dose activity change, negative = growth inhibition, actives largely listed as inhibitors. hit rate 15% among 420,000; also: potency is read from the fitted curve at half-maximal effect; nearly all actives have a fitted effect of over 55% in size
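No-CPT arm: Tdp1-/-;hTDP1 DT40 cells (400/well) plus compounds, incubated ≥48 hr at 37 °C. Readout CellTiter-Glo luminescence.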
TDP1 cell CPT = qHTS for Inhibitors of human tyrosyl-DNA phosphodiesterase 1 (TDP1): qHTS in cells in presence of CPT; chicken DT40 Tdp1-/-;hTDP1 cells + 20 nM CPT, ATP luminescence, 48 h; hit rate 12% among 420,000; Potency, µM (series often up to 46.2 µM), without a hit: top-dose activity change, negative = growth inhibition, usual class: inhibitors; also: potency is read from the fitted curve at half-maximal effect; nearly all actives have a fitted effect of over 55% in size
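Chicken DT40 Tdp1-/- cells stably complemented with human TDP1 were seeded at 400 cells/well in medium containing 20 nM camptothecin, exposed to pin-transferred compounds, and grown at 37 °C for at least 48 hr. Viability was read as ATP luminescence.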
* = called active by the depositor; ? = inconclusive; . = no result shown; [ ] = another dose, or the depositor's remark. Hits are enriched below; roughly 18% of the tested compounds scored in any of these assays. Unless noted, calls follow the shape of the dose curve; as a rule, active = well fitted curve in the direction sought with a large enough effect; inconclusive = small, poorly fitted or top-dose-only effect, or another doubt; inactive = no such curve, though single readings can be large; an effect the other way counts as inactive or inconclusive. Unless noted, % is scaled to controls: 0 for no effect and ±100 for the full control effect.

SMILES	RORg inh	LDHA inh	IL1B secr inh	Gal4-VP16 FLuc	TDP1 cell noCPT	TDP1 cell CPT
C/C(Cn1nnc([N+](=O)[O-])n1)=N\NC(=O)c1cccc(Cl)c1	10µM*	35	31	?	?	16µM*
O/N=C/c1cccc[n+]1CCCCCC[n+]1ccccc1/C=N/O	0%	-3	-6	2%	14%	4%
CCN1C(C(=O)c2ccccc2)=C(OC(=O)C(C)C)c2ccccc2S1(=O)=O	.	9	.	.	5.2µM*	6.5µM*
Cc1ccc(Cn2ccc(NC(=O)c3cc4nc5c(c(C(F)(F)F)n4n3)CCc3ccccc3-5)n2)cc1	10%	.	.	-9%	.	.
CN=c1nc(-c2ccccc2)n(-c2ccccc2)s1	.	-8	30	.	6.5µM*	4.6µM*
CCCCNC(=O)Cc1c[nH]c2ccccc12	.	5	.	.	.	.
COc1ccc(CC(=O)N(c2ccccc2)c2nc(C)cs2)cc1	42%	-1	?	?	13µM*	18µM*
CCOC(=O)Cn1c(=O)c2c3c(sc2n(CCCN(C)C)c1=O)CC(C)CC3 (stereo not drawn)	.	-1	.	.	.	.
O=C(c1nn2c(C(F)(F)F)cc(-c3cccs3)nc2c1Br)N1CCCc2ccccc21	-20%[10 µM]	-3	-14	0%	8.2µM*	9.2µM*
FC(F)(F)c1nnc(-c2ccccc2)nc1Oc1ccc(Cl)cc1Cl	-8%	0	-77*	-2%	?	?
CCCCCCn1ccc(=N)cc1	-36%	-6	-12	7.1µM*	0.21µM*	0.21µM*
O=C(COC(=O)c1ccc(Cl)nc1)Nc1cccnc1Cl	.	-4	-9	.	0%	10%
CCn1cc(CNC(=O)Nc2ccc(Cl)cc2)c(C)n1	.	1	.	.	.	.
COc1cc(C)cc2oc(=O)c(CC(=O)NCCc3ccc(S(N)(=O)=O)cc3)c(C)c12	.	6	.	.	.	.
COc1ccc(CCC(=O)C(C#N)C(=O)Nc2cccc(C)c2)cc1 (stereo not drawn)	.	0	.	.	.	.
COc1ccc(CC(N)c2csc(Nc3cc(Oc4ccccc4)ncn3)n2)cc1 (stereo not drawn)	.	-7	.	.	12µM*	16µM*
COc1ccccc1N1CCN(C(=O)c2ccc(NS(=O)(=O)c3ccc(C)cc3)cc2)CC1	29%	-3	11	-19%	?	?
c1ccc2c(NC3C4CC5CC(C4)CC3C5)nc(N3CCCC3)nc2c1 (stereo not drawn)	.	2	.	.	.	.
COc1ccccc1NS(=O)(=O)c1cc(N)ccc1N1CCCCC1	31%	3	-11	-10%	?	-24%
Cn1c2ccccc2c(=O)c2c(=O)n(C3CCCCCC3)c(C3CCCCC3)nc21	-2%	1	28	-11%	13µM*	15µM*
N#Cc1cnn(-c2ccccc2)c1N	1%	-4	-1	0%	-6%	-14%
CCN(c1ncnc2c1cnn2-c1cc(Cl)ccc1C)C1CCCCC1	.	2	.	.	15µM*	15µM*
COc1ccc(-c2noc(-c3ccc(N4CCOCC4)c([N+](=O)[O-])c3)n2)cc1	.	-2	.	.	-1%	-15%
Cc1ccc(C23CC4CC(CC(NC(=O)N5CCN(C)CC5)(C4)C2)C3)cc1	13µM*	-3	?	-23%	?	?
Nc1nc(N)c2cc(Sc3cccc(C(F)(F)F)c3)ccc2n1	.	-6	?	.	1.3µM*	9.2µM*
SMILES	RORg inh	LDHA inh	IL1B secr inh	Gal4-VP16 FLuc	TDP1 cell noCPT	TDP1 cell CPT
Cc1cc(=O)n2cccc(O)c2n1	0.89µM*	14	-57*	1.8µM*	4.6µM*	3.7µM*
Cc1ccccc1/C=C(\C#N)c1nc2ccccc2[nH]1	.	-1	.	.	.	.
COc1ccc(NC(=O)N2CCN(c3cccc(C(F)(F)F)c3)CC2)cc1	-4%	6	-1	4%	7.3µM*	2.1µM*
O=C(NCCCN1CCN(c2cccc(Cl)c2)CC1)C1CCC(=O)N1Cc1ccccc1Cl (stereo not drawn)	26%	0	-55*	-7%	?	16µM*
Cc1ccc(-c2c(C(=O)N/N=C/c3ccco3)nnn2-c2nonc2N)cc1	6.3µM*	0	1	?	-3%	-7%
Cc1nc(NCCC(C)C)sc1C(=O)NCc1ccncc1	.	0	.	.	.	.
O=C(Cc1ccc2ccccc2c1)Nc1nccs1	.	8	.	.	.	.
O=C(c1cccnc1)N(Cc1cccs1)C1CC1	.	-1	.	.	.	.
NCC(=O)NNC(=O)OCC1c2ccccc2-c2ccccc21	-11%	-3	-2	-6%	-4%	-18%
COc1ccc(C(=O)NC(=S)NNC(=O)c2ccc(C)cc2)cc1	.	-11	32	.	?	?
Cc1ccc2oc(C(=O)Nc3ncc(Cc4ccccc4)s3)cc(=O)c2c1	.	0	.	.	.	.
CC(Oc1ccc2c(-c3ccccc3)cc(=O)oc2c1)C(=O)O (stereo not drawn)	1%	-4	-5	-5%	3%	-19%
OC(CNCCC(c1ccccc1)c1ccccc1)COc1ccccc1 (stereo not drawn)	?	1	-105*	-29%	13µM*	13µM*
Cc1cccc(C)c1-n1ncc(C(=O)NCCCN2CCC(C)CC2)c1C1CCN(C(=O)OC(C)(C)C)CC1	.	-6	.	.	21µM*	?
O=C(c1cccc(S(=O)(=O)NC2CC2)c1)N1CCN(c2ccccc2O)CC1	.	2	.	.	.	.
CC(C)(C)c1ccc(-c2nc(-c3ccncc3)no2)cc1	?	2	51	?	16µM*	?
CCc1n[nH]c(=S)n1/N=C/c1ccccc1OCc1ccc(Cl)cc1	-9%	-3	42	-18%	-6%	-7%
CC(=O)c1c(C)[nH]c(C(=O)OCC(=O)c2ccc(Br)cc2)c1C	.	1	23	.	18µM*	?
CCCCOC(=O)Cn1c(=N)n(CCC)c2ccccc21	23%	-3	31	-13%	-9%	0%
O=C(c1cc2ccccc2o1)N1CCN(Cc2nc3ccccc3s2)CC1	.	-14	16	.	?	-6%
CNC(=S)N/N=C/c1c(C)c(C(=O)c2ccc(F)cc2)n2ccccc12	5µM*	-3	59	7.9µM*	?	?
